Test results published in ChEMBL document CHEMBL3988442, “University of Dundee, Small-Polar-MMV Screening Library” (2021).
In all, about 53,000 compounds went through this assay and about 900 (1.7%) showed an effect of 50% or more. The sample holds strong results, similar compounds and a random draw of the others, so the mix is not that of the screen.

System: Mycobacterium tuberculosis
Assay: Cornell - Phenotypic assay to identify agents that inhibit growth of Mycobacterium tuberculosis
Format: functional
Design: scale not given: direction of the effect not stated beside the values
Settings: 10 mM as filed; unlikely as a test dose

Row | SMILES | Percent Effect [%]
1 | CCNC(c1ccc(C)cc1)c1cccnc1 (stereo not drawn) | -8.954
2 | CC(NCCn1c(=O)oc2ccccc21)c1ccccn1 (stereo not drawn) | 11.05
3 | COc1ccc(-n2c(SC)nc(O)c(Cc3ccccc3)c2=O)cc1 | 13.52
4 | Cc1cccc(CN2CC[C@@H]3[C@@H]2CCN3C(=O)Cc2cccs2)n1.O=C(O)C(F)(F)F.O=C(O)C(F)(F)F | 14.31
5 | CC(=O)N1CCC[C@@H](NCc2cccc(F)c2)[C@@H]1c1ccc(C)s1.Cl | -22.92
6 | Cc1cs/c(=N/C(=O)c2csc(NCC(C)C)n2)[nH]1 | 104.8
7 | CCOc1ccc(C(C)Nc2ncnc3c2CCNC3)cc1OCC (stereo not drawn) | 51.31
8 | O=C(c1cnc(-c2cccnc2)nc1)N1CCSCC1 | -5.308
9 | CCc1ncc(C(=O)N(C)C(C)c2ccc3c(c2)OCCO3)cn1 (stereo not drawn) | -2.31
10 | Cc1noc(C)c1C(=O)N[C@@H]1CC[C@@H](Oc2ccccc2)[C@@H]1O | 21.33
11 | COc1ccc(CN2CCC3(CC(C(=O)NCC(C)C)=NO3)C2)cc1 (stereo not drawn) | 19.34
12 | CCOc1ccc(NC(=O)N2CCC(n3cncn3)CC2)cc1Cl | -30.56
13 | CCNC(=O)c1ccc(NC(=O)N(C)Cc2cccn2C)c(C)c1 | 26.39
14 | CCc1cc(NCc2ccccc2CN2CCCC2)n2ncnc2n1 | -6.247
15 | CCn1cnnc1CNC(=O)c1cc(Cl)ccc1I | 10.82
16 | Cn1cc(N2CCCC(SCc3nc(C4CC4)no3)C2=O)cn1 (stereo not drawn) | -5.692
17 | COCCNC(=O)C(C)n1nc(-c2ccc(C)o2)cc(N)c1=O (stereo not drawn) | -59.92
18 | CCc1c(O)n(C(C)CC)c(SCC(=O)c2ccccc2)nc1=O (stereo not drawn) | 28.35
19 | CSCCC(NC(=O)c1ccco1)C(=O)N(C)Cc1ccsc1 (stereo not drawn) | -9.579
20 | NC(=O)N1CCCN(Cc2cc(F)cc(Br)c2)CC1 | 17.84
21 | COc1ccccc1NC(=O)CC(C)NCCc1sc(C)nc1C (stereo not drawn) | 109.1
22 | O=C(O)C(F)(F)F.O=C(O)C(F)(F)F.c1cnc(N2CCO[C@H]3CN(Cc4ccsc4)C[C@H]32)nc1 | 5.511
23 | CCN(Cc1nc(C)no1)C(=O)C1CC(=O)N(Cc2ccccn2)C1 (stereo not drawn) | 0.6142
24 | COc1cccc(CN2CCN(c3cccc(C(C)C)n3)CC2)c1F | 57.83
25 | Cc1nc(-c2ccncc2)ncc1C(C)NC(=O)CN1CCOC1=O (stereo not drawn) | -51.46
26 | CCN1CCN(C(=O)NCc2cccnc2-n2cccn2)CC1 | -23.25

Row | SMILES | Percent Effect [%]
27 | COCCNC(=O)[C@H]1C[C@@H]2CCN(c3ccncn3)C[C@H]2O1.O=C(O)C(F)(F)F | 26.18
28 | COc1cccc(NC(=O)c2nc3ccccc3n(C)c2=O)c1 | 19.08
29 | O=C(NCCCO)Nc1cnc2cc(Cl)ccc2c1O | 81.69
30 | Cc1nsc(NCCNS(=O)(=O)c2ccccc2)n1 | 22.52
31 | Cc1csc(CN2C[C@@H]3COC[C@]3(C(=O)NCc3ccco3)C2)n1 | 99.79
32 | Cl.NC(CC1CCCC1)c1ccccc1 (stereo not drawn) | 23.09
33 | COc1cccc(CCC2CCCN(C(=O)c3ccc(OC)o3)C2)c1 (stereo not drawn) | 67.76
34 | CCc1ccc(-n2c(=O)[nH]c3nc(N4CCSCC4)ncc3c2=O)cc1 | -3.279
35 | Clc1ccc(N2CCN(CCCN3CCCCC3)CC2)nc1 | 25.77
36 | Cc1cc(C[C@@H]2CCC[C@H]2NCc2ccccc2C(F)(F)F)on1.O=C(O)CC(O)(CC(=O)O)C(=O)O | 12.28
37 | O=S(=O)(NCCNc1ccc(-n2cccc2)nn1)c1ccccc1 | 105.3
38 | CC(CS(C)(=O)=O)N(C)C(=O)NCCCc1ccc(Cl)cc1 (stereo not drawn) | 12.33
39 | CCCS(=O)(=O)N1CCN(c2ccnc(N3CCCCC3)n2)CC1 | 50.94
40 | NC(=O)C(NC(=O)COC1CCCCC1)c1ccccc1 (stereo not drawn) | 22.67
41 | CN(C)CCn1c(=O)oc2ccc(NC(=O)CC(C)(C)C)cc21 | 16.94
42 | Cc1cc2ccccc2n1CCC(=O)N1CCC2(CC1)CNC(=O)C2 | -9.599
43 | COC(=O)Cn1c(=O)nc2n1C(=O)N(c1ccc(F)cc1)C2 | 8.177
44 | O=C(NCCCn1ccnc1)N1CCN(c2cccs2)CC1 | 78.28
45 | Cc1nnc(N2CC[C@H]3C[C@@H](C(=O)NC4CCCC4)O[C@H]3C2)s1.O=C(O)C(F)(F)F | -17.08
46 | Cc1cccc(NC2CCN(C(=O)Nc3ccncc3)CC2)n1 | -35.06
47 | CCS(=O)(=O)N1CCCn2cnc(COc3cccnc3)c2C1.O=C(O)C(F)(F)F | 13.68
48 | COc1cccc(CN2CCCCCC2c2cccc(C)c2)c1O (stereo not drawn) | 84.28
49 | COc1ccc(NC(=O)NCC(C)N2CCc3ccccc32)cc1 (stereo not drawn) | 13.58
50 | CCN(Cc1ccco1)C(=O)c1cc(OC)c2c(c1)OCCO2 | 11.52
51 | Cc1cc(C)n(C2CN(Cc3noc(-c4ccccc4)n3)C2)n1 | 16.77
52 | COc1cccc(C(=O)N2C[C@@H](c3ccccc3)[C@@H]3NCCCC[C@@H]32)c1 | 4.696

Row | SMILES | Percent Effect [%]
53 | CCCN1C(=O)CC(N2CCN(c3ccc(F)cc3)CC2)C1=O (stereo not drawn) | -5.623
54 | COCC(=O)N(Cc1ccc2[nH]ccc2c1)C1CC1 | 26.94
55 | CNc1snc(C)c1C(=O)N1CCCC(n2cc(C)cn2)C1 (stereo not drawn) | -17.18
56 | c1ccc2c(c1)CCN(c1nc(-c3ccncc3)nc3c1CCNC3)C2 | 18.38
57 | CC(C)c1ccc(S(=O)(=O)N2CSCC2C(=O)NCC(F)(F)F)cc1 (stereo not drawn) | 11.48
58 | O=C(CCN1CCCO1)N1CC[C@@H](c2ccc3ccccc3c2)[C@H](O)C1 | 5.243
59 | Cn1ccnc1CN1CCC2(CCC(=O)N2CCN2CCCC2)CC1.O=C(O)C(F)(F)F.O=C(O)C(F)(F)F | 19.98
60 | CC(c1ccc(F)cc1F)N1CCN(CCC(=O)NC(N)=O)CC1 (stereo not drawn) | -2.983
61 | O=C(c1cnn2c(-c3ccco3)ccnc12)N1CCCCCC1 | 38.47
62 | Cc1nn(C)c(Cl)c1CNCc1cccnc1N1CCCCC1.Cl | 10.36
63 | C=Cn1ncc(CN2CCC(c3ncc(Cl)cc3S(C)(=O)=O)CC2)c1C | 0.06604
64 | CNc1ncc(-c2csc(NC(=O)C[C@H]3COCCN3)n2)cn1.Cl | -17.99
65 | COCc1nn(Cc2ccc(Cl)s2)c(=O)o1 | -31.25
66 | CN1CCN(C(=O)CCn2ncc3ccccc32)CC(C(N)=O)C1 (stereo not drawn) | 40.84
67 | Cc1ccc(S(=O)(=O)NC2=NCN(CCc3cccs3)CN2)cc1 | -5.965
68 | COC(=O)c1occc1Cn1cc(Br)cn1 | -5.91
69 | CCc1nnc(CN(C)C(=O)C(CC)n2c(CC)nc3ccccc32)o1 (stereo not drawn) | 5.212
70 | Cc1c[nH]c(C2COCCN2C(=O)c2ccc(=O)[nH]n2)n1 (stereo not drawn) | 0.9699
71 | Cc1cccc(SC2CCN(C(=O)CCCS(N)(=O)=O)CC2)c1 | 37.58
72 | Cn1ncc2c(NCCOc3ccc(F)cc3)nc(C3CCCC3)nc21 | 105.9
73 | Cc1nc(C2CCCN2CC(=O)Nc2cc(C(C)(C)C)nn2C)no1 (stereo not drawn) | -17.86
74 | CCCN1CCc2nc(N3CCOCC3)nc(NC(C)C)c2C1 | 29.26
75 | CCn1nc(NC(=O)Cn2ccc(C(C)=O)n2)c2ccccc21 | 6.087
76 | COc1cccc(N2CCN(C(=O)COc3c(C)occc3=O)CC2)c1 | 16.48
77 | CCC(=O)N1CCC(c2cc(Nc3ncccn3)nc(C)n2)C1 (stereo not drawn) | -34.07
78 | CC(C)Oc1cccc(-c2nc3c([nH]2)CCCNC3=O)c1 | -4.933

Row | SMILES | Percent Effect [%]
79 | CCOCC(=O)Nc1nccn1Cc1ccccc1Cl | 48.83
80 | COc1ccc(CCN(C)C(=O)c2cc(C(C)=O)c[nH]2)cc1OC | -7.568
81 | CN(CC(=O)NCCc1ccccn1)C(=O)c1cccs1 | -9.987
82 | Cc1nc(C)c(C(=O)N2CCc3cc(F)ccc3C2C)o1 (stereo not drawn) | -6.74
83 | COc1ccc(N2CCC(NCc3csc(C(C)C)n3)CC2)cc1 | 77.68
84 | Cc1ncncc1-c1ccnc(N)n1 | 1.831
85 | CN(Cc1cccnc1)[C@@H]1CN(c2ccccn2)[C@@H]2CCCO[C@H]12 | 3.977
86 | Cn1ccnc1CNC1CCCOc2c1ccc1ccccc21 (stereo not drawn) | 21.15
87 | CN(CCS(=O)(=O)c1cc(Cl)ccc1Cl)CC(=O)Nc1cccc(F)c1 | 108.9
88 | Cc1ccc(-n2cnnn2)cc1NCC(=O)Nc1ccccc1Cl | 6.921
89 | CCn1nc(C)c2nc(C)nc(NCCc3ccc(C)cc3)c21 | 87.9
90 | OC1(CNCCc2csc(-c3cccnc3)n2)CCNC1 (stereo not drawn) | 6.154
91 | CC(=O)N1CCCC1CCc1ccc(Cl)nn1 (stereo not drawn) | 30.13
92 | CN(C)S(=O)(=O)N1CCN(c2ccnc(N3CCCC3)n2)CC1 | 12.56
93 | COc1cccc(C(=O)Oc2cc(=O)n3cccc(C)c3n2)c1 | 35.2
94 | COc1ccc(-c2nnc(SC(C)C(=O)NC3CCCC3)[nH]2)c(OC)c1 (stereo not drawn) | -11.32
95 | CC(C)(C)NC(=O)CNC(=O)Nc1cc(-c2ccccc2)ns1 | 38.08
96 | COC(=O)C(NC(=O)c1ccc(N(C)C)nc1)c1ccccc1 (stereo not drawn) | 107.9
97 | Cc1nc(N2CCCC2)nc2c1CCN(Cc1ccoc1)CC2.O=C(O)C(F)(F)F | 56.27
98 | O=C1CC(c2ccccc2)c2c(c(C(=O)O)cn2-c2ccccc2)N1 (stereo not drawn) | 15.99
99 | CSc1nsc(SCC(=O)c2cc3c(cc2Cl)NC(=O)C3)n1 | 71.22
100 | NC1(c2nc(-c3cccs3)cc(=O)[nH]2)CCCCC1 | -54.45
101 | Cc1cc(NC(=O)Cc2ccccc2O)c[nH]c1=O | 77.58
102 | COc1cc([C@@H]2N[C@H](c3nccs3)Cc3ccsc32)cc(OC)c1OC | 44.3
103 | Fc1cccc(N2C[C@H]3CCN(c4cccnc4)C[C@H]3C2)c1.O=C(O)C(F)(F)F | 50.35
